{
  "source": "PubChem BioAssay (NCI)",
  "note": "Compounds without any hit were thinned out: in the full panel of roughly 83,000, 20% have a hit.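 For each line, cells grew in 96-well plates with the test compound present at a single concentration for 48 hours.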 A number with no mark means an inactive call. Active and inactive are the calls of the source. How the source made its calls: active means growth percent below 10; inactive means the rest.",
  "data": [
    {"test_system": "KM12 colon", "assay": "NCI-60 one-dose screen, 48 h (100 = growth as untreated, 0 = no growth, -100 = all killed)", "settings": "10 µM unless noted", "values": [
      {"smiles": "O=C(CSc1nc2sc3c(c2c(=O)n1-c1ccc(Cl)cc1)CCCC3)NNC(=O)Nc1cccc(C(F)(F)F)c1", "growth": "11%"},
      {"smiles": "CCCCN1C(=O)/C(=c2\\sc3n(c2=O)C2C(NN=3)N(CC)C(=O)N2CC)c2cc(Cl)ccc21", "note": "(centres undefined)", "growth": "55.8%"},
      {"smiles": "COc1cc(OC)c(C2C(Cl)C(=O)N2Nc2ncnc3ccccc23)cc1OC", "note": "(centres undefined)", "growth": "101%"},
      {"smiles": "CC(=O)Oc1ccccc1C(=O)Nc1ccc(C(=O)/C=C/c2ccncc2)cc1", "growth": "-31.9% (active)"},
      {"smiles": "COc1ccc(/C=C/C(=O)c2ccc(NC(=O)CSc3nnc(-c4ccc5nc(-c6ccc(Cl)cc6)[nH]c5c4)o3)cc2)cc1", "growth": "99.7%"},
      {"smiles": "COc1cc(/C=C/C(=O)c2ccc(F)cc2)ccc1Oc1nc(NCCO)nc(N2CCOCC2)n1", "growth": "27.3%"},
      {"smiles": "Cn1ccnc1C(=O)/C=C/c1ccc(NC(=O)Nc2ccc(Cl)cc2)cc1", "growth": "49.6%"},
      {"smiles": "O=C(CSc1nc2sc3c(c2c(=O)n1-c1ccc(Cl)cc1)CCCC3)NNC(=O)Nc1ccc(Cl)c(C(F)(F)F)c1", "growth": "25.9%"},
      {"smiles": "C#C[C@]1(O)CC[C@H]2[C@@H]3CC=C4c5sc(-c6ccc(F)cn6)nc5CC[C@]4(C)[C@H]3CC[C@@]21C", "growth": "13.9%"},
      {"smiles": "CC(=NNc1ncnc2ccccc12)c1ccc(S(C)(=O)=O)cc1", "growth": "102%"},
      {"smiles": "COc1ccc(-c2cc(C(=O)N=Nc3c(O)[nH]c4ccccc34)c3ccccc3n2)cc1OC", "growth": "92%"},
      {"smiles": "Fc1ccc(-c2cc3nc(C(Cl)Cl)nc(-c4ccc(Cl)cc4)n3n2)cc1", "growth": "-17.1% (active)"},
      {"smiles": "CN(C)c1ccc(/C=C2\\Cc3c(F)ccc(Br)c3C2=O)cc1", "growth": "93.1%"},
      {"smiles": "COC(=O)C1CN(S(=O)(=O)/N=C2\\NC(=O)NC2=C(Cl)Cl)C1", "growth": "8.89% (active)"},
      {"smiles": "c1ccc2c(NCCCn3ccnc3)c3oc4ccccc4c3nc2c1", "growth": "7.47% (active)"},
      {"smiles": "Fc1ccc(-c2nc(C(Cl)Cl)nc3cc(-c4ccccc4)nn23)cc1", "growth": "-12% (active)"},
      {"smiles": "N#Cc1c(-c2ccc(F)cc2)nc2c(C#N)c(Nc3ccccc3)nn2c1N", "growth": "97.9%"},
      {"smiles": "C#Cc1nc(C2=C(C)C(O)CC2)cs1", "note": "(centres undefined)", "growth": "63.9%"},
      {"smiles": "O=C(O)CCCCCN1C(=O)/C(=C/c2ccc(O)c(O)c2)SC1=S", "growth": "105%"},
      {"smiles": "CCN1CCN(/C(=N\\c2sc(-c3ccccc3)nc2-c2ccccc2)c2ccccc2)CC1", "growth": "59.8%"},
      {"smiles": "CS(=O)(=O)c1ccc(-c2nc3ccccn3c2/C=N/Nc2nc(-c3ccc(Br)cc3)cs2)cc1", "growth": "101%"},
      {"smiles": "CS(=O)(=O)Nc1ccc(-c2nn(-c3ccc(S(C)(=O)=O)cc3)cc2/C=C/C(=O)c2ccc(NC(=O)CO[N+](=O)[O-])cc2)cc1", "growth": "106%"},
      {"smiles": "Clc1ccc(-c2cn3cc(Cc4ccc(Cl)c(Cl)c4)sc3n2)cc1", "growth": "32.1%"},
      {"smiles": "CC(O)C(NC(=O)C1CCCN1C(=O)CNC(=O)C1CC(=O)NCC(=O)NC(Cc2c[nH]c3ccccc23)C(=O)NC(Cc2ccc(O)cc2)C(=O)NCC(=O)NC(CO)C(=O)NC(CCC(N)=O)C(=O)NC(Cc2c[nH]c3ccccc23)C(=O)N1)C(=O)NCC(=O)NC(CCC(N)=O)C(=O)NC(CCCNC(=N)N)C(=O)NC(CC(=O)O)C(=O)O", "note": "(centres undefined)", "growth": "105%"},
      {"smiles": "O=C(CSc1nccc(=O)[nH]1)Nc1ccc(-c2nc3ccccc3[nH]2)cc1", "growth": "86.3%"},
      {"smiles": "O=c1[nH]c2ccccc2cc1CSc1ccccc1Nc1nccc(-c2ccc(C(F)(F)F)cc2)n1", "growth": "79.3%"},
      {"smiles": "CCOC(=O)c1c(Nc2ccccc2)nn2c(N)c(C#N)c(-c3ccc(OC)cc3)nc12", "growth": "83%"},
      {"smiles": "COc1ccc(C(=O)/C=C/c2ccc(OCc3ccc(Cl)cc3)c(OC)c2)cc1OC", "growth": "54.9%"},
      {"smiles": "CCCCCCNC(=O)Oc1ccc(/C(=C(/C)c2ccccc2)c2ccc(OCCN3CCCCCC3)cc2)cc1", "growth": "32.3%"},
      {"smiles": "Clc1ccc2oc3c(OCCCn4ccnc4)c4ccccc4nc3c2c1", "growth": "55.8%"},
      {"smiles": "COc1ccc(-n2c(SCC(=O)Nc3ccc(-c4nc5ccccc5[nH]4)cc3)nc3ccccc3c2=O)cc1", "growth": "18.7%"},
      {"smiles": "Cc1cc2nc3c4cc(Cl)ccc4n(CC(=O)NCCN(C)C)c3nc2cc1C", "growth": "86.2%"},
      {"smiles": "Cc1ccc(-c2nc(C(Cl)Cl)nc3cc(-c4ccccc4)nn23)cc1", "growth": "-6.93% (active)"},
      {"smiles": "C[C@@H]1CN(c2ccc3ncc(C#Cc4cncc(C(=O)Nc5ccc(CN6CCN(C)CC6)c(C(F)(F)F)c5)c4)n3n2)C[C@H](C)O1", "growth": "-7.61% (active)"}
    ]}
  ]
}
